Only some compounds are listed: those with a hit (about 14% of all), similar ones and a draw of the others.
HADH2 inh: blocks human hydroxyacyl-CoA dehydrogenase type II; Q99714; recombinant HADH2, NADH fluorescence, beta-hydroxybutyryl-CoA; Potency, µM (doses to about 57.1 µM), for inactives: top-dose activity change, negative = inhibition, hits mostly inhibitors; 73,000 compounds, 3.4% hits; also: potency is read from the fitted curve at half-maximal effect; % is scaled to controls: 0 for no effect and ±100 for the full control effect; nearly all actives have a fitted effect of over 60% in size
Target sequence (Q99714 whole entry, looked up, one chain of several): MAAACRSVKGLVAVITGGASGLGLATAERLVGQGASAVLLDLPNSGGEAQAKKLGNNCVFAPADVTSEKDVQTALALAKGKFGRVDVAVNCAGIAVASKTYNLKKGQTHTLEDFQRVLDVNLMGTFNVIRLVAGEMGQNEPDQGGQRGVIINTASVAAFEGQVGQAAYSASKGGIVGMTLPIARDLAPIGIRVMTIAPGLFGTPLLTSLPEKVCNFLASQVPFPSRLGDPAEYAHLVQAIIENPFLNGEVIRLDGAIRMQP
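Read-out: 360 nm excitation, 450 nm emission, kinetic over 4 min. Conditions: His-tagged human HADH2 20 nM, pH 9.0 Tris with Tween-20, 1 mM NAD+, 90 uM beta-hydroxybutyryl-CoA.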
CRE Fsk mod: modulators of forskolin-stimulated CRE signaling in CHO cells; CHO CRE-bla reporter (cAMP response element driving beta-lactamase), forskolin EC10, beta-lactamase ratio; Potency, µM (series often up to 38.2 µM), for inactives: at the highest dose activity change, negative = inhibition, usual class: activators; 71,000 compounds, 2.5% hits; active = well fitted activation curve with a large enough effect in the signal ratio, with a control signal flat, not every such curve was filed as active; inconclusive = small, poorly fitted or top-dose-only effect, or effect the other way, or a change in a side signal; the % refers to the signal ratio; also: potency is read from the fitted curve at half-maximal effect; % of control where 0% means no effect
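qHTS titration format; CRE-bla CHO reporter; stimulus EC10 NKH 477, a water-soluble forskolin. Read: CCF4 460/530 nm ratio. Potency expressed as AC50 for activators or inhibitors.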
HSD17B inhib: inhibitors of human HSD17B10 dehydrogenase. 75,000 compounds, 7.6% hits. recombinant HSD17B10, NADH fluorescence kinetic. Q99714. Potency, µM (series often up to 57.1 µM), for the others: at the top dose activity change, negative = inhibition, usual class: inhibitors;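 also: the protocol describes HADH2 (HSD17B10) and not the HSD17B4 of the title; potency is read from the fitted curve at half-maximal effect; % is scaled to controls: 0 for no effect and ±100 for the full control effect; nearly all actives have a fitted effect of over 70% in size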
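20 nM HADH2, pH 9.0 Tris/Tween; cpd preinc 15 min RT; start w/ 1 mM NAD+ + 90 uM b-hydroxybutyryl-CoA; kinetic fluor ex360/em450 q30s x 4 min; delta last-first.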
A350 autofl: compounds fluorescent in Alexa 350 spectral region; Compound autofluorescence, 340/450 nm, Alexa 350 dye-equivalents; stronger effect = higher value; max dye-equivalent concentration, M; 59,000 compounds, 11% hits; in the data active = max dye-equivalent concentration above about 10 nM; inconclusive = mostly about 1.1 nM to 9.6 nM
AID923: qHTS Assay for Allosteric/Competitive Inhibitors of Caspase-1: Spectroscopic Profiling in AFC Spectral Region | compound fluorescence, AFC spectral region (405/520 nm) | Potency, µM (doses to about 57.5 µM), inactives show top-dose fluorescence increase, most hits filed as activators | 75,000 compounds, 1.1% hits; also: potency is read from the fitted curve at half-maximal effect; 0% is about no effect
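Compound autofluorescence profiled at 405 nm ex/520 nm em during kinetic caspase 1 run (50 nM enzyme, 5 uM Ac-WEHD-AFC, HEPES pH 7.5, 10 mM DTT). Titration up to 57 uM; baseline from regression intercept, normalized to AFC standard curve.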
4-MU autofl: compound fluoresces in the 4-MU spectral region; 59,000 compounds, 11% hits; max dye-equivalent concentration, M; compound autofluorescence, 340/450 nm, 4-MU equivalents; stronger effect = higher value; in the data active = max dye-equivalent concentration above about 10 nM; inconclusive = mostly about 1.1 nM to 9.6 nM
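Compounds in 100 mM Tris, pH 8.0, incubated 15 min at room temperature, then fluorescence read at 340 nm excitation/450 nm emission. Signal converted to 4-MU dye-equivalent concentration using an on-plate six-point 4-MU standard curve.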
Active calls of the source: *; i = inactive; u = inconclusive; x = no result shown; ! = a repeat was not active; [ ] = another dose, or the depositor's remark. Unless noted, calls follow the shape of the dose curve; as a rule, active = well fitted curve in the direction sought with a large enough effect; inconclusive = small, poorly fitted or top-dose-only effect, or another doubt; inactive = no such curve, though single readings can be large; an effect the other way counts as inactive or inconclusive.

SMILES	HADH2 inh	CRE Fsk mod	HSD17B inhib	A350 autofl	AID923	4-MU autofl
O=C(O)c1cc(N2C(=O)C3C4C=CC(C4)C3C2=O)ccc1NCc1cccnc1 (stereo unspecified)	-17.7%	1.0%	u	2.23e-08M*	0.5%	2.26e-08M*
CCn1c(=O)cc(SCC(=O)Nc2ccc3c(c2)OCCO3)c2ccccc21	-12.5%	u	-22.1%	i	0.5%	i
C[C@H](C(=O)c1ccccc1)[C@@H](c1ccccc1)N1CCOCC1	3.3%[11.4 µM]	2.0%[7.6 µM]	1.0%[11.4 µM]	u	-2.0%[11.5 µM]	u
COC(=O)c1ccc(C(NC(=O)OCc2ccccc2)/C(C)=C/[C@@H](C)C(=O)Nc2ccc(OC)cc2)cc1 (stereo partly specified)	0.4%	-16.7%	-13.8%	x	0.9%	x
COc1ccc(NC(=O)COc2ccccc2)c(OC)c1	3.2%	-10.9%	4.3%	i	0.7%	i
O=C(/C=C/c1ccc(O)c(O)c1)OC(Cc1ccc(O)c(O)c1)C(=O)O (stereo unspecified)	x	x	15.8µM*!	x	2.5%	x
N#CNC(N)=Nc1ccc(Cl)cc1	-7.2%[11.4 µM]	-1.3%[7.6 µM]	8.9%[11.4 µM]	i	-1.8%[11.5 µM]	i
O=C(CSc1ncnc2c1oc1ccccc12)Nc1ccc2c(c1)OCCO2	10.2%	u	-13.9%	i	0.4%	i
COc1ccc(C2CC(=O)N3CN(c4ccc(C)c(Cl)c4)CSC3=C2C#N)cc1OC (stereo unspecified)	u	-24.8%	12.6µM*	x	18.0%	x
Cc1cc(=O)oc2cc(OCC(=O)NCc3cccnc3)ccc12	x	x	x	1.91e-08M*	x	1.48e-08M*
Cc1cc(Nc2cccc(C)c2C)n2nc(C)nc2n1	-1.4%	u	2.3%	x	-1.3%	x
O=C(COc1ccc(-n2cnnn2)cc1)NCCc1ccc(F)cc1	-1.6%	0.0631µM*	8.6%	i	6.5%	i
CCCc1cc(=O)oc2cc(Oc3ncccn3)ccc12	u	-15.7%	31.6µM*	4.39e-07M*	3.1%	4.73e-07M*
CC(=O)/C=C\C1[C@]2(C)CCCC(C)(C)C2CC[C@@]1(C)O (stereo partly specified)	x	x	2.5%	x	-1.9%	x
NC/C(=N\O)c1ccc(Cl)cc1Cl	-0.1%	-14.0%	0.6%	x	4.8%	x
CCOC(=O)CCN1C(=O)[C@H]2[C@H]3[C@H](O)[C@H](O)C/C(=N/NC(=O)OCc4ccc(OC)cc4)[C@@H]3CC[C@@H]2C1=O	0.9%[11.4 µM]	x	-6.2%[11.4 µM]	x	-0.1%[11.5 µM]	x
O=C(CSc1nc2ccccc2o1)NC(=O)NCc1ccco1	-6.9%	u	-13.7%	1.34e-08M*	-2.3%	1.05e-08M*
Fc1cccc(CSc2ncnc3c2oc2ccccc23)c1	-11.1%	u	1.6%	i	0.8%	i
O=C(/C=C\c1ccc(O)c(O)c1)O[C@@H](Cc1ccc(O)c(O)c1)C(=O)O	0.0251µM*	-9.5%	15.8µM*	x	1.0%	x
COc1cc(C2Nc3cccc4cccc(c34)N2)cc(OC)c1O	1.58µM*	u	12.6µM*	u	1.3%	i
Cc1ccccc1NC(=O)c1c(O)c2cccc3c2n(c1=O)CCC3	u	u	11.0%	8.65e-08M*	-0.4%	7.99e-08M*
CCCCc1nc2ccccc2c(=O)n1NC(=O)c1c(O)c2cccc3c2n(c1=O)CCC3	0.5%	4.3%	5.4%	u	1.9%	i
CCCc1cc(=O)oc2cc(OCC(=O)Nc3cc(C)on3)ccc12	6.3%	-4.7%	31.6µM*	4.95e-07M*	2.0%	4.19e-07M*
Cc1ccccc1NC(=O)c1c(O)c2cccc3c2n(c1=O)CC3	-11.8%	-6.7%	-4.8%	2.27e-08M*	-0.8%	2.49e-08M*
CCc1ccc2oc(=O)cc(CN(C)Cc3ccccc3)c2c1	-4.6%	u	-12.9%	u	0.5%	i
O=C(CSc1nnc(-c2ccc(OC(F)F)cc2)o1)NC(=O)NCc1ccco1	u	-10.5%	31.6µM*	i	1.7%	i
COc1ccc2c(CN(C)c3ccccc3)cc(=O)oc2c1	u	1.9%	31.6µM*	1.1e-08M*	0.3%	u

Compound activity deposited in PubChem by National Center for Advancing Translational Sciences (NCATS).
